Columns and labels:
Test in all cases: DAPPL (digital affinity profiling via proximity ligation, sequencing); 10 mM Tris-HCl pH 7.5, 50 mM NaCl, 1 mM DTT, 4% glycerol, room temperature, 30 min; GST-TFs on glutathione beads, 16-mer random dsDNA library, 0.1% formaldehyde crosslink after washing; high values mean tight binding
FLI1 = biological target: T1, FLI1 (Homo sapiens, UniProt Q01543 1-452); settings: protein: recombinant; tags: N-terminal GST; dsDNA, one strand shown
T1 sequence: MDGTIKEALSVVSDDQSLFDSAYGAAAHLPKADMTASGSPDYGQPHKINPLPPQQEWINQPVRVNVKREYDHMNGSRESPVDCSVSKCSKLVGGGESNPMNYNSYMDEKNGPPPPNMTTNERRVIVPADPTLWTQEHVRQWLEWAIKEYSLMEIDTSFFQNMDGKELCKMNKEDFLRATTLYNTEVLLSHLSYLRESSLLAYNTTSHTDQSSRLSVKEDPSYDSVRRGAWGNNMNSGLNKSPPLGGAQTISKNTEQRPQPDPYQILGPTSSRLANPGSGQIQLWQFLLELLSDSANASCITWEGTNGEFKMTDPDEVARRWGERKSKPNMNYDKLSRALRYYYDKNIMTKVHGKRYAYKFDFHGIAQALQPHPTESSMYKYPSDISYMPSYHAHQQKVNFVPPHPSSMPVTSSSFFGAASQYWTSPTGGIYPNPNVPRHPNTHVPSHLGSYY
Method in brief: (§1)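 GST fusions of human transcription factors were expressed in yeast and captured with glutathione beads. Once given DNA barcodes and pooled alongside a tag-only sample, they were incubated for 30 min at room temperature with 200 nmole of a random double-stranded 16-mer DNA library in Tris/NaCl/DTT/glycerol buffer, then washed, crosslinked (0.1% formaldehyde), proximity-ligated, PCR-amplified and sequenced on an Illumina NextSeq500. The binding signal of each hexamer is its read frequency for a factor divided by its frequency for the tag-only sample.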

ELK1 = biological target: T2, ELK1 (Homo sapiens, UniProt P19419 1-428); settings: protein: recombinant; tags: N-terminal GST; dsDNA, one strand shown
T2 sequence: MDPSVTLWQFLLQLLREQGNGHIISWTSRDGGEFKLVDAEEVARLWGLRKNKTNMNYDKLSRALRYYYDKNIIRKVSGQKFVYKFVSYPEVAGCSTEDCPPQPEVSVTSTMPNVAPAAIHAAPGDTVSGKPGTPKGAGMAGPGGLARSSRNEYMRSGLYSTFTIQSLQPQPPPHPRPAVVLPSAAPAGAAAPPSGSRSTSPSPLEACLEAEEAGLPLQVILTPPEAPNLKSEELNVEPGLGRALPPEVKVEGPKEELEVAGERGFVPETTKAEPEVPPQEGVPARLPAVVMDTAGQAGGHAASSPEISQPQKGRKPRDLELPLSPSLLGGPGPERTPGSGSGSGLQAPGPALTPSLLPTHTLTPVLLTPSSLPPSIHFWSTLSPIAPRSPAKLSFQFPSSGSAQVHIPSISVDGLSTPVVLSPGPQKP
Method in brief: as §1

GABPA = biological target: T3, GABPA (Homo sapiens, UniProt Q06546 1-454); settings: protein: recombinant; tags: N-terminal GST; dsDNA, one strand shown
T3 sequence: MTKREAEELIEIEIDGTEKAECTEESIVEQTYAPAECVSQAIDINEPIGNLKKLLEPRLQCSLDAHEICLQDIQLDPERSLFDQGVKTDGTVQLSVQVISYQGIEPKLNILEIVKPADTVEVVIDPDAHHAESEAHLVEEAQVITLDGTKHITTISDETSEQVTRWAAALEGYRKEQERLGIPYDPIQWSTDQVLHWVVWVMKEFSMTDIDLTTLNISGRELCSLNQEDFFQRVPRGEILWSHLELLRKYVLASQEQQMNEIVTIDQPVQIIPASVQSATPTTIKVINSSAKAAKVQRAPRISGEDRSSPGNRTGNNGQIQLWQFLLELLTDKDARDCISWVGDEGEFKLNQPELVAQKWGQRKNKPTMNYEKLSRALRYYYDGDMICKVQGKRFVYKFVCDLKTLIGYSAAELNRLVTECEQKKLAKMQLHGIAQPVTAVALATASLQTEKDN
Method in brief: as §1

ERG = biological target: T4, ERG (Homo sapiens, UniProt P11308 1-479); settings: protein: recombinant; tags: N-terminal GST; dsDNA, one strand shown
T4 sequence: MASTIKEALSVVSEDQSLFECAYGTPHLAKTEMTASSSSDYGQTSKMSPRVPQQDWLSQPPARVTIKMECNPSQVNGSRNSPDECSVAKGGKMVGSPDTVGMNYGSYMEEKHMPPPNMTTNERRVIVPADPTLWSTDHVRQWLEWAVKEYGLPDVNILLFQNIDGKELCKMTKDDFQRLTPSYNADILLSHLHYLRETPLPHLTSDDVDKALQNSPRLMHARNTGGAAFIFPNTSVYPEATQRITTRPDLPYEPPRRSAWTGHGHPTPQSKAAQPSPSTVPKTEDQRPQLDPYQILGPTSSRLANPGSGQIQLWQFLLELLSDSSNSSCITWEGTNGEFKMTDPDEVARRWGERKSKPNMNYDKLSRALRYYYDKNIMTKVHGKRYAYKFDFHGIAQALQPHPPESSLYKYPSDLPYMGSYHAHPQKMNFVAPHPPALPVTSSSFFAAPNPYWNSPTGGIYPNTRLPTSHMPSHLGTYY
Method in brief: as §1

ELF1 = ELF1 (Homo sapiens, UniProt P32519 1-619); settings: protein: recombinant; tags: N-terminal GST; dsDNA, one strand shown
Method in brief: as §1

EHF = biological target: T5, EHF (Homo sapiens, UniProt Q9NZC4 1-300); settings: protein: recombinant; tags: N-terminal GST; dsDNA, one strand shown
T5 sequence: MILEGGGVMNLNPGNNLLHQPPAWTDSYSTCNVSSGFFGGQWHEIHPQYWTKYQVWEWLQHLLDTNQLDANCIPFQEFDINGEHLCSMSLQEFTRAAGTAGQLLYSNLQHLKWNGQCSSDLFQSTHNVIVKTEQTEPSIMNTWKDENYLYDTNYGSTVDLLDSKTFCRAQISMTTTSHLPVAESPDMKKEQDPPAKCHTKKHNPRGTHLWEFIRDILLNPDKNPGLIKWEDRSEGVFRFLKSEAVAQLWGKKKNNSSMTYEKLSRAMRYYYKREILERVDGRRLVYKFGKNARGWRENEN
Method in brief: as §1

SPI1 = SPI1 (Homo sapiens, UniProt P17947 1-270); settings: protein: recombinant; tags: N-terminal GST; dsDNA, one strand shown
Method in brief: as §1

SPIB = SPIB (Homo sapiens, UniProt Q01892 1-262); settings: protein: recombinant; tags: N-terminal GST; dsDNA, one strand shown
Method in brief: as §1

ELK3 = biological target: T6, ELK3 (Homo sapiens, UniProt P41970 1-407); settings: protein: recombinant; tags: N-terminal GST; dsDNA, one strand shown
T6 sequence: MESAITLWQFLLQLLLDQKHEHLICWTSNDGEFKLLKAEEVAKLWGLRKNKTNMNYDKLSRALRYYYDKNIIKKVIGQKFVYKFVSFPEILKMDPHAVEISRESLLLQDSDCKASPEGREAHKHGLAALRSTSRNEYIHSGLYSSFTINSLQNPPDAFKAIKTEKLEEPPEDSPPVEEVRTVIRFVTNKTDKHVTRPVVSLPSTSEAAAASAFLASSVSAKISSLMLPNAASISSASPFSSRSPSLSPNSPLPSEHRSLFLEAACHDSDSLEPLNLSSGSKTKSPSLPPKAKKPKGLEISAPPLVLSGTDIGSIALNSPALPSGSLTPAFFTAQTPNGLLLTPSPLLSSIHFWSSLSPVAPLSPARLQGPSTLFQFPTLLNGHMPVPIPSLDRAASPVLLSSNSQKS
Method in brief: as §1

ETV5 = ETV5 (Homo sapiens, UniProt P41161 1-510); settings: protein: recombinant; tags: N-terminal GST; dsDNA, one strand shown
Method in brief: as §1

HSF1 = HSF1 (Homo sapiens, UniProt Q00613 1-529); settings: protein: recombinant; tags: N-terminal GST; chain copies: 3; dsDNA, one strand shown
Method in brief: as §1

SPIC = biological target: T7, SPIC (Homo sapiens, UniProt Q8N5J4 1-248); settings: protein: recombinant; tags: N-terminal GST; dsDNA, one strand shown
T7 sequence: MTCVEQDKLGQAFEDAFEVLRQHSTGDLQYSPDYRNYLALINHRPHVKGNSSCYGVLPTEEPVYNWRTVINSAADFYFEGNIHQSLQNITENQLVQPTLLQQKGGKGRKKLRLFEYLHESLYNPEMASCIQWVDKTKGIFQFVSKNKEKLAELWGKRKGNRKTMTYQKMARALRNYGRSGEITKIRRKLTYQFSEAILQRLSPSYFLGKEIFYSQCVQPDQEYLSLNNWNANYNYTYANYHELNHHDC
Method in brief: as §1

ELF4 = ELF4 (Homo sapiens, UniProt Q99607 1-663); settings: protein: recombinant; tags: N-terminal GST; dsDNA, one strand shown
Method in brief: as §1

ELK4 = biological target: T8, ELK4 (Homo sapiens, UniProt P28324-2 1-405); settings: protein: recombinant; tags: N-terminal GST; dsDNA, one strand shown
T8 sequence: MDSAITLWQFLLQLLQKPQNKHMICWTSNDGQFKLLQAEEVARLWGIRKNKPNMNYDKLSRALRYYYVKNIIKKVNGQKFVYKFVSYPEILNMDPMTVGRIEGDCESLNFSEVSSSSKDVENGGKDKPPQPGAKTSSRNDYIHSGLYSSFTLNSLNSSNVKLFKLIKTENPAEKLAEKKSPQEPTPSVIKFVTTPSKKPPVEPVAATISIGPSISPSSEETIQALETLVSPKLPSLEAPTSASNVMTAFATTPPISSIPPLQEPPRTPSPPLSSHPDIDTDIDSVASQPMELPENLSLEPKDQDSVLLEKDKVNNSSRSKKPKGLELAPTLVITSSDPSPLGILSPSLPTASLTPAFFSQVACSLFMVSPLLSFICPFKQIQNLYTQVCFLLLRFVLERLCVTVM
Method in brief: as §1

ETV2 = biological target: T9, ETV2 (Homo sapiens, UniProt O00321 1-342); settings: protein: recombinant; tags: N-terminal GST; dsDNA, one strand shown
T9 sequence: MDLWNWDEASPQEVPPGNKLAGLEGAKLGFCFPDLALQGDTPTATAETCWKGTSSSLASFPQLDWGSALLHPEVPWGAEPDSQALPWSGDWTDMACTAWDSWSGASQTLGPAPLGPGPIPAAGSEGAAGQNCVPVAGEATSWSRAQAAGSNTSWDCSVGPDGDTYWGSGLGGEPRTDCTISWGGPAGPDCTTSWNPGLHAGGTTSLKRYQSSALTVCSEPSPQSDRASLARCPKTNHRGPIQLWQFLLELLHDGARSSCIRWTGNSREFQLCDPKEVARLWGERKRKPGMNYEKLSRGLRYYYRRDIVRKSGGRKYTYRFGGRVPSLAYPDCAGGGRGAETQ
Method in brief: as §1

ELF3 = biological target: T10, ELF3 (Homo sapiens, UniProt P78545 1-371); settings: protein: recombinant; tags: N-terminal GST; dsDNA, one strand shown
T10 sequence: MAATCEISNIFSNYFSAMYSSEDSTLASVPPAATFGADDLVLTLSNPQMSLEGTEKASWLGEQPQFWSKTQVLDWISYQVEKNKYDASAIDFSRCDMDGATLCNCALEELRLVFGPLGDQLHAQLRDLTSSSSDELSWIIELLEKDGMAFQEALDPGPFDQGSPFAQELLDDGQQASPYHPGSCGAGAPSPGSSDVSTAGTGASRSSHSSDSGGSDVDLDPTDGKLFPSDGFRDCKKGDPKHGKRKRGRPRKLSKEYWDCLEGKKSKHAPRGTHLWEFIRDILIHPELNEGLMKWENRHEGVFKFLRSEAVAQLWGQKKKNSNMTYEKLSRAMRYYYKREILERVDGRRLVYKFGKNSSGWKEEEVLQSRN
Method in brief: as §1

CRX = CRX (Homo sapiens, UniProt O43186 1-299); settings: protein: recombinant; tags: N-terminal GST; dsDNA, one strand shown
Method in brief: as §1

ETV1 = ETV1 (Homo sapiens, UniProt P50549 1-477); settings: protein: recombinant; tags: N-terminal GST; dsDNA, one strand shown
Method in brief: as §1

Chain of CRX (O43186 whole entry): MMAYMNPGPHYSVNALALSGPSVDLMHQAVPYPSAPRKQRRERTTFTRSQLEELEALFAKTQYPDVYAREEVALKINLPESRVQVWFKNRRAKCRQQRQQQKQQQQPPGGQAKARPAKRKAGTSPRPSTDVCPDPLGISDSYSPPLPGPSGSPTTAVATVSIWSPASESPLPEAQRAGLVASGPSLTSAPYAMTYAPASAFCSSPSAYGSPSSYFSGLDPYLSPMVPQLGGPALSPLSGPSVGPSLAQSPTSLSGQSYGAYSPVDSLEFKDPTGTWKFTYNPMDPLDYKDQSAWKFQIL
Chain of ETV1 (P50549 whole entry): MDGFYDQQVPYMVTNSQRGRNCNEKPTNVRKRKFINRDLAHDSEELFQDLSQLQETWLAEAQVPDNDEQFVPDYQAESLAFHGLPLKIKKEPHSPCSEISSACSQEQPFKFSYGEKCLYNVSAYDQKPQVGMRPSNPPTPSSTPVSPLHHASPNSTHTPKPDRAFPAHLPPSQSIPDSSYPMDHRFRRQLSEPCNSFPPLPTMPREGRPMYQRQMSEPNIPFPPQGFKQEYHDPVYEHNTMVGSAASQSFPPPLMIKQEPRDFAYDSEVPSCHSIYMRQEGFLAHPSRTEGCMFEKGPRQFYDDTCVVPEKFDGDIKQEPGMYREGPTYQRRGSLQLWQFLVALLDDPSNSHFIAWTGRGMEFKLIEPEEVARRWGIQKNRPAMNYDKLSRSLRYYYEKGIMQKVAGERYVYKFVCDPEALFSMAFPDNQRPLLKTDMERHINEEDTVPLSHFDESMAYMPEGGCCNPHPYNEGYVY
Chain of SPIB (Q01892 whole entry): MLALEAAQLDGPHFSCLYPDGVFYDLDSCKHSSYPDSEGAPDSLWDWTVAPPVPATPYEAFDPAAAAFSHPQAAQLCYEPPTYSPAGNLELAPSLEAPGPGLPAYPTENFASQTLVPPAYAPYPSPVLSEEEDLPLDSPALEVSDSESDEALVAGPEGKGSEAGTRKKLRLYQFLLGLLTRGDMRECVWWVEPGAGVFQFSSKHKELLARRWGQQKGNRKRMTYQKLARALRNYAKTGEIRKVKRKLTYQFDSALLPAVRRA
Chain of HSF1 (Q00613 whole entry): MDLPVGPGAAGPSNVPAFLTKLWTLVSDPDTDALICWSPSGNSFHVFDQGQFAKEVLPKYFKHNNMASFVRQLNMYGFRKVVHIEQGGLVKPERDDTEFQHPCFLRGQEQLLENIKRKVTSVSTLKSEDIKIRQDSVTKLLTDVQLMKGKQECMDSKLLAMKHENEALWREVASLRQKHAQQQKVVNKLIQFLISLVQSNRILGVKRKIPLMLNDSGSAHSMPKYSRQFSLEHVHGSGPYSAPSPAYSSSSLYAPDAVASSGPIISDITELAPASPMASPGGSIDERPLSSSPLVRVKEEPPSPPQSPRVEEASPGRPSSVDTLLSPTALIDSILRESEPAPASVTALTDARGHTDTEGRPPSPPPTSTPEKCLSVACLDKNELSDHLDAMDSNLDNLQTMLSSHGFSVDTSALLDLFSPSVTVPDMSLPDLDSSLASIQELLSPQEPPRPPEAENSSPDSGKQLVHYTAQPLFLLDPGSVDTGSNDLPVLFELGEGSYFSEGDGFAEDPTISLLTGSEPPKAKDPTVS
Chain of ETV5 (P41161 whole entry): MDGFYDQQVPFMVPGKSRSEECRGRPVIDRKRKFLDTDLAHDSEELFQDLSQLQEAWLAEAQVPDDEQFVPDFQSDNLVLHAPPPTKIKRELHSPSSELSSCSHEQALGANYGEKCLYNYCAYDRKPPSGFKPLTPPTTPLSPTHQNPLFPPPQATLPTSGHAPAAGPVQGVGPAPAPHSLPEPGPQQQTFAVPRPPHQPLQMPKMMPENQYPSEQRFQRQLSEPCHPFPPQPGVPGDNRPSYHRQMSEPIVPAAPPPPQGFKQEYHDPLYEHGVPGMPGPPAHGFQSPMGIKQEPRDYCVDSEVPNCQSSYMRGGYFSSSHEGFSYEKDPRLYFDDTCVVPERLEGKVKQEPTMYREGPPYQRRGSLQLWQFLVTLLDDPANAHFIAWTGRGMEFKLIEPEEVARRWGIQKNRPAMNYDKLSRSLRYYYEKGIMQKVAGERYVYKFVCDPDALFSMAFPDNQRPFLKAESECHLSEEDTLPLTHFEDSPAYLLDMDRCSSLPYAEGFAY
Chain of ELF4 (Q99607 whole entry): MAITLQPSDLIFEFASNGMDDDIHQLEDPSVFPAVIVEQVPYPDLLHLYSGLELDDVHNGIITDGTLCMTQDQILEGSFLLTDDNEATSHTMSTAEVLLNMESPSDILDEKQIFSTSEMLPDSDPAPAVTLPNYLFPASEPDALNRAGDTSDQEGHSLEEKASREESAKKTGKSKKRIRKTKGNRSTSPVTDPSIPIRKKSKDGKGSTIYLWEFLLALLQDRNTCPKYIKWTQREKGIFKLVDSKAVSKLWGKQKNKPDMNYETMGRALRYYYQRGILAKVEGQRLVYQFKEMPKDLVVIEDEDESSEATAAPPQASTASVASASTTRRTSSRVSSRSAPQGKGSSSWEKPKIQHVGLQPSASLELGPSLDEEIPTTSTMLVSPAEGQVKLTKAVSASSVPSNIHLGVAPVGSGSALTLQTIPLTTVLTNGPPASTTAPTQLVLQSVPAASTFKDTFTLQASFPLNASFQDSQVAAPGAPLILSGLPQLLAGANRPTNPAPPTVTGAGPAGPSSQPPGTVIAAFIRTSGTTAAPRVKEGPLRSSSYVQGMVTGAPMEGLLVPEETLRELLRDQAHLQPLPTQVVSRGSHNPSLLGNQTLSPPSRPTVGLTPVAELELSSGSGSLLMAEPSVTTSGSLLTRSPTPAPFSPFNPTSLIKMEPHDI
Chain of ELF1 (P32519 whole entry): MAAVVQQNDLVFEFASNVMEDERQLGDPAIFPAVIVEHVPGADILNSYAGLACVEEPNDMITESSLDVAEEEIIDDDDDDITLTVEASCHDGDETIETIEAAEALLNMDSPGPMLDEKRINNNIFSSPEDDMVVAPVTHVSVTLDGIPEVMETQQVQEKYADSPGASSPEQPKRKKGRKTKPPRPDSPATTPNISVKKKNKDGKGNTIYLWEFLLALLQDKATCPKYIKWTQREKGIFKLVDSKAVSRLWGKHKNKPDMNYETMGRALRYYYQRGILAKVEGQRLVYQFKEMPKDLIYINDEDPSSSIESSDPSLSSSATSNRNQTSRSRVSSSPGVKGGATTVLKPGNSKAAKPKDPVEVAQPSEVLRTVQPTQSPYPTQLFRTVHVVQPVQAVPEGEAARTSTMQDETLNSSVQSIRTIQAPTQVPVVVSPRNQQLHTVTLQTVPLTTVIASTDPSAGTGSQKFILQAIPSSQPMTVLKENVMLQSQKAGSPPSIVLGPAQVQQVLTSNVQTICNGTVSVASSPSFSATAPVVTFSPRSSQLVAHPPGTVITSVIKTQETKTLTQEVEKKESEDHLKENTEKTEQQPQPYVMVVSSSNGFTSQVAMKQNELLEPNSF

CTATTA
binding signal (FLI1): 1.18 fold enrichment (6-mer frequency, TF over GST control) | binding signal (ELK1): 1.05 fold enrichment (6-mer frequency, TF over GST control) | binding signal (GABPA): 1.06 fold enrichment (6-mer frequency, TF over GST control) | binding signal (ERG): 1.07 fold enrichment (6-mer frequency, TF over GST control) | binding signal (ELF1): 1.09 fold enrichment (6-mer frequency, TF over GST control) | binding signal (EHF): 1.12 fold enrichment (6-mer frequency, TF over GST control) | binding signal (SPI1): 1.1 fold enrichment (6-mer frequency, TF over GST control) | binding signal (SPIB): 1.13 fold enrichment (6-mer frequency, TF over GST control) | binding signal (ELK3): 1.04 fold enrichment (6-mer frequency, TF over GST control) | binding signal (ETV5): 1.14 fold enrichment (6-mer frequency, TF over GST control) | binding signal (HSF1): 1.3 fold enrichment (6-mer frequency, TF over GST control) | binding signal (SPIC): 1.07 fold enrichment (6-mer frequency, TF over GST control) | binding signal (ELF4): 1.14 fold enrichment (6-mer frequency, TF over GST control) | binding signal (ELK4): 1.09 fold enrichment (6-mer frequency, TF over GST control) | binding signal (ETV2): 1.13 fold enrichment (6-mer frequency, TF over GST control) | binding signal (ELF3): 1.03 fold enrichment (6-mer frequency, TF over GST control) | binding signal (CRX): 1.76 fold enrichment (6-mer frequency, TF over GST control) | binding signal (ETV1): 1.14 fold enrichment (6-mer frequency, TF over GST control)
